High-throughput results (PubChem)
AmpC det inh: blocks E. coli AmpC beta-lactamase in presence of detergent | P00811 | purified AmpC, nitrocefin hydrolysis with detergent | Potency, µM (top dose mostly 28.7 µM), without a hit: at the highest dose activity change, negative = inhibition | 71,000 tested, 0.09% active; active means well fitted curve in the direction sought with a large enough effect; inconclusive means small, poorly fitted or top-dose-only effect; further: on the % scale 0 is the no-effect control and ±100 the full control effect
Target sequence (P00811 whole entry, looked up): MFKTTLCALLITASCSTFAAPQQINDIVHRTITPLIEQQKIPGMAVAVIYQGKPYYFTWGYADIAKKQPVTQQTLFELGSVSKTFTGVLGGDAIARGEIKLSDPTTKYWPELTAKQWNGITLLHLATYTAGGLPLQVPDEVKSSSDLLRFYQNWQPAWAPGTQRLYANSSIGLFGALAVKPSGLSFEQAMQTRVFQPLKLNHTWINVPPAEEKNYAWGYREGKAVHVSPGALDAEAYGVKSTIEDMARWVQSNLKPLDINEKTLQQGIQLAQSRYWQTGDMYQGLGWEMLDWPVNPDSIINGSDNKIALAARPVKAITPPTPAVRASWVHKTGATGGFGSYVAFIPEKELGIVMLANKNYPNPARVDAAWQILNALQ
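E. coli AmpC (5.3 nM) in 20 mM phosphate pH 7.0 with 0.01% Triton X-100, preincubated 15 min RT with compound; nitrocefin (2 uL of 800 uM stock) hydrolysis followed by 480 nm absorbance every 20 s over 4 min.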
AmpC inh no det: AmpC beta-lactamase inhibition, detergent-free assay; P00811; AmpC nitrocefin hydrolysis, absorbance 480 nm, no detergent; Potency, µM (doses to about 28.7 µM), inactives show at the highest dose activity change, negative = inhibition; 71,000 tested, 1.8% active; AID 585; further: % of control where 0% means no effect
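AmpC, 20 mM phosphate pH 7.0; 15 min cpd preinc, RT; start with nitrocefin (800 uM stock); A480 kinetic read, 20 s intervals, 4 min. No-enzyme wells = negative control.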
LT uptake inh: inhibitors of anthrax lethal toxin internalization; Cells, anthrax lethal toxin internalization, FRET ratio (460/530); 70,000 tested, 0.67% active; Potency, µM (series often up to 40 µM), for inactives: top-dose activity change, negative = inhibition, hits mostly inhibitors; further: on the % scale 0 is the no-effect control and ±100 the full control effect; nearly all actives have a fitted effect of over 50% in size
SmPrx2 inh: blocks S. mansoni peroxiredoxin 2 enzymatic activity; S. mansoni Prx2 activity coupled to TGR/GSH (TGR is thioredoxin glutathione reductase), NADPH fluorescence loss, qHTS; Potency, µM; 65,000 tested, 0.07% active; AID 448
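Purified S. mansoni TGR and Prx2 in pH 7.4 phosphate buffer with EDTA and Tween-20 were preincubated with compounds for 15 min. Further NADPH/GSH was added, then a 2.5 mM H2O2 aliquot initiated turnover, followed kinetically by NADPH fluorescence.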
The depositor's hits bear a star; ? = inconclusive; . = no result shown; [ ] = dose if it differs, or a comment. A selection: hits, their analogues and other compounds. The true share with any hit is near 2.6%. Unless noted, the call rests on the fitted dose curve. Potency means the concentration at half of the fitted maximal effect.

SMILES	AmpC det inh	AmpC inh no det	LT uptake inh	SmPrx2 inh
CCNc1nc(C)cc(COC)c1C#N	11%	9%	0%	.
COc1cc([C@@H](O)CN)ccc1O	-5%	-3%	5%	>57
O=S(=O)(c1ccc(Oc2ccc(S(=O)(=O)N3CCOCC3)cc2)cc1)N1CCOCC1	-1%	108%	-15%	.
CCOC(=O)[C@]1(CC(=O)O)CCCC1=O	.	.	6%[8 µM]	>57
COC(=O)Cc1ccc(NC(=O)c2ccc(Br)o2)cc1	-2%	-1%	-8%	>57
O=C(Nc1ccccc1)N1CC2(CCN(C(=O)c3cccc(F)c3)CC2)C1	0%	21%	7%	>57
N#Cc1c(NC(=O)CCC(=O)O)ccc2ccccc12	-1%[5.75 µM]	1%[5.75 µM]	-4%[8 µM]	>57
O=C(Nc1cccc(-c2nc3ncccc3o2)c1)c1cc2ccccc2o1	5%	84%	3.2µM*	>57
N#CC(C#N)=NNc1cccc(Cl)c1	.	.	2.5µM*	.
Cc1cccc(-c2nc(CS(=O)CC(=O)N3CCCCC3)c(C)o2)c1 (stereo not drawn)	16%	4µM*[single pt active]	-3%	>57
CCCCN(CC)S(=O)(=O)c1cccc2cccnc12	13%	10%	?	>57
COc1ccc(-n2c(Cc3cc(=O)[nH]c(=O)[nH]3)nnc2SCc2ccccc2)cc1	10%	4µM*[single pt active]	3%	>57
Cc1c([C@@H](C)[C@H]2NC[C@H](C)C[C@@H]2O)ccc2c1C[C@@H]1[C@H]2CC=C2C[C@@H](O)CC[C@@]21C	-2%[5.75 µM]	-2%[5.75 µM]	8%[8 µM]	>57
N=C1[C@@H](O)[C@]2(I)c3ccccc3N3C(=N)[C@H](O)[C@@H]4c5ccccc5N1[C@@H]4[C@@H]32	-5%[5.75 µM]	-17%[5.75 µM]	-6%[8 µM]	>57
O=C1Nc2ccccc2OC1CC(=O)N1CCOCC1 (stereo not drawn)	14%	3.2µM*[single pt active]	-5%	>57
Cc1noc(C)c1-c1ccc2ncnc(N(C)Cc3ccco3)c2c1	10%	53%	2%	>11
CN1C(=O)CC(N2CCC(c3nc4ccccc4[nH]3)CC2)C1=O (stereo not drawn)	13%	4µM*[single pt active]	-3%	>57
COc1ccc(Cl)cc1NC(=O)Cn1c(=O)n2nc(C)nc2c2ccccc21	11%	4µM*[single pt active]	-4%	>57
CCCn1c(C)nc2c(NCCN3CCCC3)nc(C)nc21	12%	42%	-5%	.
CCCC[C@@H]1C[C@H]1C(NC(=O)c1ccco1)c1ccccc1C(F)(F)F (stereo partly drawn)	-4%	-18%	?	>57
Cn1c(C(=O)Nc2ccc3c(c2)OCCO3)cc2c(=O)n(C)c3ccccc3c21	13%	70%	?	>57
CCO[C@H]1O[C@@H]([C@H](COCc2ccccc2)OCc2ccccc2)[C@@H](OCc2ccccc2)[C@H]1O	-2%[12.8 µM]	80%[12.8 µM]	-27%[3.58 µM]	>57
C=C1Cn2c(nnc2-c2ccc(Cl)cc2)S1	12%	4µM*[single pt active]	1%	>57
Cc1c(C(=O)c2ccc3ccccc3c2)c2cccc3c2n1[C@H](CN1CCOCC1)CO3	-6%	115%	2µM*	>26
O=c1c(-c2cc(F)cc(F)c2)nc2cnc(Nc3ccccc3)nc2n1C[C@H]1CCCO1	-2%	-2%	?	>57
SMILES	AmpC det inh	AmpC inh no det	LT uptake inh	SmPrx2 inh
CCCOc1nc2c(c(=O)n(C)c(=O)n2C)n1CCC	22%	11%	-3%	>57
CCN(CC)CCCNC(=O)c1cc2c(-c3ccc(Cl)cc3)nn(C)c2s1	14%	4µM*[single pt active]	2.5µM*	>57
CC(=O)Nc1ccc(S(=O)(=O)Nc2cccc(-c3nc4cc(C)ccc4o3)c2)cc1	-4%	38%	13µM*	>57
Fc1ccc(Nc2ncncc2-c2ccccc2C(F)(F)F)cc1	6%	5%	1%	>57
CCOC(=O)N1CCN(c2c(NCc3cccs3)c(=O)c2=O)CC1	11%	4µM*[single pt active]	-25%	>57
COCCCNC(=O)CN1C(=O)CSc2ncccc21	5%	-4%	4%	>57
Cc1cccc(C)c1OCC(O)Cn1ccnc1C (stereo not drawn)	2%	4µM*[single pt active]	-8%	>57
COc1ccc(-c2oc3cc(OC)c(OC(C)=O)c(OC)c3c(=O)c2OC)cc1OC(C)=O	0%	18%	?	37*
CCN1CCN(c2cc(C)c3cc(NC(=O)c4cncc(Br)c4)ccc3n2)CC1	-4%	112%	25µM*	>57
Cc1ccc(NC(=O)CSc2nnc(Cn3c(=O)sc4ccccc43)n2C)cc1	14%	23%	-9%	>57
CN(C)c1ccc(NC(=O)c2ccc(COc3cccc(Cl)c3)o2)cc1	9%	16%	10µM*	>57
O=C(CCc1ccc(S(=O)(=O)N2CCCCC2)cc1)c1nnc(-c2ccccc2)o1	-6%	20µM*[single pt active]	-22%	>57
CCCC[C@@H]1C[C@H]1C(NP(=O)(c1ccccc1)c1ccccc1)c1ccc(Cl)cc1 (stereo partly drawn)	-6%	21%	-22%	>57
Cc1ccc(-c2nn3c(C)nnc3s2)cc1NC(=O)COc1ccc(Cl)cc1	13%	17%	-11%	>57
COc1ccc(CNC(=O)C(c2cccs2)N(C(=O)c2csnn2)C2CC2)cc1 (stereo not drawn)	-4%	18%	7.9µM*	>57
O=C(CSc1nnc(Cc2cc(=O)[nH]c(=O)[nH]2)n1-c1ccc(F)cc1)N1CCCCC1	9%	4µM*[single pt active]	-5%	>57
Cn1cc(Cl)c(C(=O)N(Cc2ccccc2)c2ccccn2)n1	21%	4µM*[single pt active]	5%	>57
COc1ncc2nc(-c3cn(C)c4ccccc34)c(=O)n(CCc3ccccc3)c2n1	-2%	12%	?	>57
CCSc1nnc(NC(=O)c2ccc(Br)s2)s1	1%	10µM*	.	>57
C[C@]12CC[C@H](O)C[C@@H]1CC[C@H]1[C@H]2CC[C@]2(C)[C@H](C(=O)CO)CC[C@@H]12	0%	19%	?	>57
COc1ccccc1CNc1ccnc(-c2ccc(C(=O)N(C)C)cc2)n1	10%	93%	?	>57
Cc1nn(-c2nc3ccccc3s2)c(C)c1Oc1ccccc1O	-5%	-24%	10µM*	>57
Cc1cc(NC(=O)c2cc(-c3ccccn3)nc3ccccc23)no1	-5%	18%	?	>57
Cc1sc2nc3ccc(N4CCCC4)nn3c(=O)c2c1C	18%	4µM*[single pt active]	-14%	>57
